Screening results as filed in PubChem.
Compounds with a hit are over-represented: about 21% of the library has one in this group of screens.
CHX counter: Cycloheximide Counterscreen for Small Molecule Inhibitors of Shiga Toxin; cell reporter, cycloheximide protein synthesis inhibition counterscreen; max response, %; 300,000 compounds, 12% hits; AID 2314, 2010; in the data active = max response mostly above about 13%, no sharp cut-off; inactive = mostly below about 14%; note: read at 38.3 µM for the half of the compounds with a filed dose
HCMV antiviral: qHTS Assay for inhibitors of the human cytomegalovirus (HCMV) | HFF cells, HCMV-luciferase reporter, 72 h; hits give low values | activity change, negative = inhibition, % at 57.5 µM | 410,000 compounds, 4.5% hits; in the data active = activity change below about -60%; inconclusive = no clear call, values can overlap the other calls; inactive = above about -39%
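Inhibition of viral replication was scored as loss of reporter luminescence in HFFs infected with HCMV-luciferase (MOI 1 PFU/cell) for 72 h; compounds tested at 2 doses, normalized to buffer and Salinomycin controls.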
Pf growth 48h: Primary qHTS for delayed death inhibitors of the malarial parasite plastid, 48 hour incubation; 310,000 compounds, 5.9% hits; AID 504832, 2011; P. falciparum luciferase growth in erythrocytes, 48 h; Potency, µM (top dose mostly 28.7 µM), hits mostly inhibitors
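Luciferase-expressing P. falciparum in infected erythrocytes (2% hematocrit, 0.1% parasitemia final) in RPMI 1640/0.5% Albumax were exposed to compound for 48 hours at 37 C, 5% CO2; growth read as luminescence.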
HCV inh: qHTS Assay for Inhibitors of Hepatitis C Virus (HCV) | Huh7.5.1 HCVcc-Cre infection, luciferase reporter, 44 h | 340,000 compounds, 3.4% hits | AID 651820, 2012 | Potency, µM (doses to about 41.8 µM), most hits filed as inhibitors
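Seed cells (1,000/well) for 4 h; treat with compound and infect with HCVcc-Cre, moi about 0.5. Incubate 44 h, then detect luciferase activity.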
Pf growth 96h: Primary qHTS for delayed death inhibitors of the malarial parasite plastid, 96 hour incubation | P. falciparum luciferase reporter growth, 96 h | Potency, µM (series often up to 28.7 µM), most hits filed as inhibitors | 320,000 compounds, 6.9% hits
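Parasite growth measured via integrated firefly luciferase reporter in P. falciparum. Infected erythrocytes at 2% hematocrit, 0.05% parasitemia final were treated 96 hours at 37 C under 5% CO2, and luminescence was read.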
Shiga inhibitor: A qHTS for Small Molecule Inhibitors of Shiga Toxin. inhibition, % at 38.7 µM. AID 2315, 2010. Vero cells, Shiga toxin protein synthesis inhibition reporter. 290,000 compounds, 9.2% hits; in the data active = inhibition mostly above about 28%, no sharp cut-off; inactive = mostly below about 43%
Large screens that a line does not name were inactive. Unless noted, calls come from the whole dose curve; as a rule, active = well fitted inhibition curve with a large enough effect; inconclusive = small, poorly fitted or top-dose-only effect, or another doubt; inactive = no such curve, though single readings can be large or run the other way.

c1csc(-c2nc(NCCCN3CCOCC3)c3ccccc3n2)c1	Pf growth 48h inconclusive, HCV inh inconclusive, Pf growth 96h inconclusive
Cc1nn(Cc2ccc(F)cc2)c(C)c1NC(=O)c1cc2ncc(Br)cn2n1	none
Cc1cc2n(n1)CCC(=O)N2Cc1ccc(C(=O)Nc2ccc(F)cc2F)cc1	none (no result: CHX counter, Pf growth 48h, HCV inh, Pf growth 96h, Shiga inhibitor)
COc1ccc(OCc2cc(C(=O)N3CCCC(OC)C3)no2)c2ccccc12 (stereo not drawn)	CHX counter 50.4, Pf growth 48h inconclusive, Shiga inhibitor 92.4
Cc1ccc(/C(N)=N/OC(=O)CCC2CCCCC2)cc1	CHX counter 14.2, Pf growth 96h inconclusive
O=c1cc(-c2ccc3c(c2)OCO3)oc2ccccc12	CHX counter 21, Pf growth 96h inconclusive
Cc1cc(NC(=O)C2CCN(S(=O)(=O)c3ccc4[nH]c(=O)oc4c3)CC2)ccc1Br	none (no result: CHX counter, Pf growth 48h, HCV inh, Pf growth 96h, Shiga inhibitor)
Clc1ccccc1CSc1ncn(-c2ccccc2)n1	CHX counter 42.4, Shiga inhibitor 69.6
S=C(Nc1cccc2ccccc12)NN1CCOCC1	Pf growth 96h inconclusive
COc1ccccc1-c1oc2ccccc2c1C#CC(C)(C)O	Pf growth 48h inconclusive, HCV inh 10µM, Pf growth 96h inconclusive (no result: CHX counter, Shiga inhibitor)
CCOc1ccc(-n2nc3cc(C)c(NC(=O)CC)cc3n2)cc1	none (no result: CHX counter, Pf growth 48h, HCV inh, Pf growth 96h, Shiga inhibitor)
CC(C)=CC(=O)O[C@@H]1Cc2cc3ccc(=O)oc3cc2OC1(C)C	HCV inh 3.2µM (no result: CHX counter, Shiga inhibitor)
CC(C)CC(CSc1ccc(Br)cc1)N1CCN(CCc2ccccc2)CCC1=O (stereo not drawn)	CHX counter 28.7, Shiga inhibitor 49.2 (no result: HCMV antiviral, Pf growth 48h, HCV inh, Pf growth 96h)
O=C(Cn1nnc(-c2ccc(F)cc2)n1)N1CCCCC1	none
CCC(C)c1ccc(NC(=O)CN(C)CC(=O)Nc2cccc(OC)c2)cc1 (stereo not drawn)	Pf growth 48h 11.7µM, Pf growth 96h inconclusive
COc1ccc(CC(=O)c2cc(OC)c(OC)cc2CC(=O)O)cc1OC	none (no result: Pf growth 96h)
O=C1C(Cl)=C(NS(=O)(=O)c2ccc([N+](=O)[O-])cc2)C(=O)c2ccccc21	HCMV antiviral inconclusive, Pf growth 48h inconclusive, HCV inh inconclusive, Pf growth 96h 5.2µM
COc1cc2[nH]c(=O)n(CCCC(=O)NCc3ccccc3)c(=O)c2cc1OC	none (no result: CHX counter, Pf growth 48h, HCV inh, Pf growth 96h, Shiga inhibitor)
O=S1(=O)[C@H]2C[C@@H]3C=C[C@@]2(CN1Cc1ccc(F)cc1)O3	none
N#C/C(=C(/O)c1cccs1)c1nc2ccccc2[nH]1	Pf growth 48h inconclusive, Pf growth 96h inconclusive
O=C(Nc1ccc(S(=O)(=O)NC2=NCCCCC2)cc1)c1ccc([N+](=O)[O-])s1	Pf growth 48h 10µM, HCV inh inconclusive, Pf growth 96h 13µM (no result: CHX counter, Shiga inhibitor)
CCCCCCCCCCCCCCCC(=O)N[C@@H](COP(=O)(O)O)C(=O)O	none (no result: HCMV antiviral, Pf growth 48h, HCV inh, Pf growth 96h)
O=C(COC(=O)CSc1ccc([N+](=O)[O-])cc1)NCCCc1ccccc1	none
CC(=O)NC1(c2ccccc2)CCN(c2nc(C)cc(C)n2)CC1	none
O=C1COc2ccc(S(=O)(=O)N3CCC(C(=O)NCc4ccccc4)CC3)cc2N1	none
Cc1cc(C)nc(N/N=C/c2ccccc2Cl)n1	CHX counter 59, Shiga inhibitor 94
O=C1CC(c2ccccc2)CC(O)=C1C=NCc1ccccc1Cl (stereo not drawn)	HCMV antiviral -81
N/C(=N\OC(=O)c1ccccc1Br)c1cccc([N+](=O)[O-])c1	CHX counter 52.0, Shiga inhibitor 118.2 (no result: Pf growth 48h)
O=C(NNC(=O)c1cccc2ccccc12)c1ccc(Cl)cc1Cl	none (no result: CHX counter, Pf growth 48h, Pf growth 96h, Shiga inhibitor)
O=C(C1CCC(CNc2c(N3CCCC3)c(=O)c2=O)CC1)N1CCc2ccccc21 (stereo not drawn)	Pf growth 48h inconclusive
O=C(CCC(=O)OCCOc1ccccc1)OCCOc1ccccc1	HCMV antiviral -98 (no result: CHX counter, Pf growth 48h, HCV inh, Pf growth 96h, Shiga inhibitor)
O=[N+]([O-])c1ccc(N2CCN(Cc3ccccc3)CC2)s1	none
Fc1ccc(N2CCN(C(c3cccs3)c3nnnn3CCc3ccccc3)CC2)cc1 (stereo not drawn)	Pf growth 48h 13.1µM
O=C1CC(c2ccccc2)CC(O)=C1C=Nc1ccc(O)cc1 (stereo not drawn)	CHX counter 18, HCMV antiviral inconclusive, Pf growth 96h 13µM
